Results on 31 compounds are retold here after PubChem BioAssay (Tox21).

Test [1] in a line: qHTS assay to identify small molecule antagonists of the glucocorticoid receptor (GR) signaling pathway - cell viability counter screen (AID 720693). Also: nearly all actives have a fitted effect of over 55% in size. For orientation: In qHTS, concentration-response curves come from the screen itself.
Test [2] is described as follows: qHTS assay for identifying genotoxic compounds that show differential cytotoxicity against isogenic chicken DT40 cell lines with known DNA damage response pathways - Rev3 mutant cell line (AID 743014). Also: nearly all actives have a fitted effect of over 55% in size. Also: potency is read from the fitted curve at half-maximal effect.
Test [3] is described as follows: qHTS assay to identify small molecule antagonists of the androgen receptor (AR) signaling pathway - cell viability counter screen (AID 743033; also: nearly all actives have a fitted effect of over 45% in size; also: potency is read from the fitted curve at half-maximal effect).
Test [4] can be described thus: qHTS assay for identifying genotoxic compounds that show differential cytotoxicity against isogenic chicken DT40 cell lines with known DNA damage response pathways - Rad54/Ku70 mutant cell line (AID 743015). Also: nearly all actives have a fitted effect of over 60% in size. Also: potency is read from the fitted curve at half-maximal effect.
Test [5] can be described thus: qHTS assay to identify small molecule antagonists of the androgen receptor (AR) signaling pathway using the MDA cell line - cell viability counter screen (AID 743041; also: nearly all actives have a fitted effect of over 45% in size; also: potency is read from the fitted curve at half-maximal effect). Summed up:
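MDA-kb2 AR-luc cells (MMTV-luciferase, AR/GR responsive) treated with compounds plus R1881 agonist for 16 h at 37C. CellTiter-Fluor added at 15.5 h; fluorescence read after 30 min in the same wells.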

Test [6] in a line: qHTS assay for identifying genotoxic compounds that show differential cytotoxicity against isogenic chicken DT40 cell lines with known DNA damage response pathways - wild type cell line (AID 743012). Also: nearly all actives have a fitted effect of over 60% in size. Also: potency is read from the fitted curve at half-maximal effect. Put shortly: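 Quantitative HTS on parental DT40 cells: 40 h compound treatment at 37 C/5% CO2, with viability then determined by CellTiter-Glo luminescence. Values serve as the DNA repair-proficient reference for differential cytotoxicity.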

Test [7] has as its target Androgen receptor (Homo sapiens) (UniProt P10275). Nature of the test: qHTS assay to identify small molecule antagonists of the androgen receptor (AR) signaling pathway (AID 743035; active = well fitted inhibition curve with a large enough effect in the signal ratio in the repeat runs, not every such curve was filed as active; the % refers to the signal ratio; also: potency is read from the fitted curve at half-maximal effect). Summed up: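 Cell line: GeneBLAzer AR-UAS-bla GripTite (HEK293). Stimulus: R1881 added after compound. Exposure: 16 h, 37C, 5% CO2. Readout: LiveBLAzer B/G FRET fluorescence after 2 h at room temperature.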

For test [8] the target is unchanged. Nature of the test: qHTS assay to identify small molecule agonists of the androgen receptor (AR) signaling pathway using the MDA cell line (AID 743040; also: nearly all actives have a fitted effect of over 20% in size). Put shortly:
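MDA-kb2 breast carcinoma cells carrying MMTV-luciferase (responsive to AR and GR), plated 5 h then treated 16 h with compounds at 37C, 0% CO2. Read-out was ONE-Glo luminescence after 30 min at room temperature.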

Test [9] has the same target. The test can be described thus: qHTS assay to identify small molecule antagonists of the androgen receptor (AR) signaling pathway using the MDA cell line (AID 743042; also: nearly all actives have a fitted effect of over 55% in size; also: potency is read from the fitted curve at half-maximal effect). Put shortly: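 MDA-kb2 breast carcinoma cells carrying MMTV-luciferase (AR/GR responsive) were co-treated with compounds and the agonist R1881 for 16 h at 37C. Inhibition read as ONE-Glo luminescence; CellTiter-Fluor fluorescence measured in parallel for cytotoxicity.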

Results filed as inconclusive are left out. The source made the active and inactive calls. Unless noted, calls follow the shape of the dose curve; as a rule, active = well fitted curve in the direction sought with a large enough effect in the repeat runs; inconclusive = weak or mixed curves; inactive = no such curve, though single readings can be large; an effect the other way counts as inactive or inconclusive.

Androgen receptor (Homo sapiens), sequence (P10275 whole entry, looked up): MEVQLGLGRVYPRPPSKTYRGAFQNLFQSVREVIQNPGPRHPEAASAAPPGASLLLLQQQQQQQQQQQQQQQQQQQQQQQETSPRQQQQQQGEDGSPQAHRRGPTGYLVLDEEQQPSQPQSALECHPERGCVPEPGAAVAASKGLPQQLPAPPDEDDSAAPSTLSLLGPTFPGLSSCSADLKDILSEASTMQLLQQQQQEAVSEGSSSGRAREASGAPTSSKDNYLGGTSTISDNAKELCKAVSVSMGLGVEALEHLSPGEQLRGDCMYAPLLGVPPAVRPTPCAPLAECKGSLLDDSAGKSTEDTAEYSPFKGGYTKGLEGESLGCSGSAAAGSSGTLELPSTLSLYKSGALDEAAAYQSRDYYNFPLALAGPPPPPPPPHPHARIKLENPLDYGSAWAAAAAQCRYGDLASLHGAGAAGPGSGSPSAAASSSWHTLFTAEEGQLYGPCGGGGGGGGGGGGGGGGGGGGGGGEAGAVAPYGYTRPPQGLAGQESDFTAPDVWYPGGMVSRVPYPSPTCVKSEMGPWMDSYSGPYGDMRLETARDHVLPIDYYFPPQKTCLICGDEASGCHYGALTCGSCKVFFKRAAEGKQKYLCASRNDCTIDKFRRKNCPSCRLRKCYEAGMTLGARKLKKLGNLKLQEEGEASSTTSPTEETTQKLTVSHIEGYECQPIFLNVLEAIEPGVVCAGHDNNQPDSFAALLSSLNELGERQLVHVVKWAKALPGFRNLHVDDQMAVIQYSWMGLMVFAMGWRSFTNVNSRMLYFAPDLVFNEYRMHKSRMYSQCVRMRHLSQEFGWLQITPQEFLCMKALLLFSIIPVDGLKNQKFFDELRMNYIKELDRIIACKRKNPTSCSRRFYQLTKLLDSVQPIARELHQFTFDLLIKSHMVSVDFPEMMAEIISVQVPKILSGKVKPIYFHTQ

Consider `Nc1ccc(N=Nc2ccc(N)cc2)cc1`, for which the Potency result in test [1], in test [2] and in test [3] was “inactive” throughout.

Turning to `CNc1c2c(nn1C)CCCC2`, the Potency entry in test [1], in test [2], in test [4], in test [3] and in [5] was “inactive” each time.

For `COC(=O)C1=C(C)NC(C)=C(C(=O)OC(C)(C)CN(C)CCC(c2ccccc2)c2ccccc2)C1c1cccc([N+](=O)[O-])c1` (centres undefined), the Potency in [6] was 5.96 µM (active); in [2] it was 6.68 µM (active); in test [4], 9.44 µM (active); in test [7], 23.9 µM (active); in test [9], 29.8 µM (active). Also, the Potency entry in test [3], in test [8] and in [5] was “inactive” in each case.

`CCN(Cc1cccc(S(=O)(=O)O)c1)c1ccc(C(=C2C=CC(=[N+](CC)Cc3cccc(S(=O)(=O)O)c3)C=C2)c2ccccc2S(=O)(=O)[O-])cc1`: the Potency in test [6] was 15.4 µM (active); in test [2] it was 17.3 µM (active); in test [4], 15.4 µM (active); in test [5] it was 38.7 µM (active).

`CC(C)(O)c1coc(S(=O)(=O)NC(=O)Nc2c3c(cc4c2CCC4)CCC3)c1`: the Potency entry in test [1], in [3] and in test [5] was “inactive” throughout.

Regarding `CCN(Cc1cccc(S(=O)(=O)O)c1)c1ccc(C(=C2C=CC(=[N+](CC)Cc3cccc(S(=O)(=O)O)c3)C=C2)c2ccc(O)cc2S(=O)(=O)[O-])cc1`, the Potency is 10.5 µM (active) in [6], 9.32 µM (active) in [2] and 11.7 µM (active) in test [4].

Turning to `O=C(c1ccccc1)c1ccc(O)cc1`, the Potency result in test [1], in [3], in [8], in [5] and in test [9] was “inactive” in each case.

With `O=C1c2ccccc2C(=O)c2c(O)ccc(O)c21`, the Potency result in [2], in test [3] and in [5] was “inactive” throughout. In addition, the Potency in [4] is 7.7 µM (active).

In the case of `CCCCCCCCCCCSCC(=O)O`, the Potency result in test [6], in [2], in test [4], in [3] and in test [5] was “inactive” throughout.

As for `CCN(CC)CCOC(=O)C(c1ccccc1)c1ccccc1`, the Potency entry in test [1], in [3] and in test [5] was “inactive” in each case.

`Nc1c(Cl)cc(Cl)cc1[N+](=O)[O-]`: the Potency result in test [1], in [3], in [7], in test [8], in test [5] and in test [9] was “inactive” throughout.

Consider `CC/C=C\C/C=C\C/C=C\CCCCCCCC(=O)OCC`, for which the Potency entry in test [1], in test [3] and in [5] was “inactive” in each case. For the same compound, the Potency in test [4] was 70.1 µM (active).

Take `[Cl][Nd]([Cl])[Cl]`: the Potency result in [1], in test [2], in test [4], in [3] and in [5] was “inactive” throughout.

On to `Cc1c(C2(c3cc(Br)c(O)c(Br)c3C)OS(=O)(=O)c3ccccc32)cc(Br)c(O)c1Br`, for which the Potency is 18.8 µM (active) in test [6]; 18.8 µM (active) in test [2]; 18.8 µM (active) in [4]; 16.9 µM (active) in test [3]; 23.6 µM (active) in test [5].

With `CC(C)C(O)C(C)(C)CO` (centres undefined), the Potency result in test [6], in test [2], in test [4], in test [3] and in [5] was “inactive” each time.

Consider `Oc1ccc2c(c1)Cc1ccccc1-2`, for which the Potency entry in test [1] and in test [5] was “inactive” throughout.

As for `CO[C@@H]1[C@@H](OC)[C@H](C)[C@@](O)(CC(=O)O)O[C@H]1[C@H](C)[C@H]1O[C@@]2(CC[C@@](C)([C@H]3CC[C@@](C)([C@@H]4O[C@@H]([C@H]5O[C@](C)(O)[C@H](C)C[C@@H]5C)C[C@@H]4OC4C[C@H](OC)[C@@H](OC)[C@H](C)O4)O3)O2)C[C@H](O)[C@H]1C` (some centres undefined), the Potency in test [6] is 0.168 µM (active); in test [2], 0.15 µM (active); in test [4] it was 0.211 µM (active); in test [5], 1.06 µM (active).

Regarding `CCCCCCCC/C=C\CCCCCCCC(=O)OCCO`, the Potency in test [2] is 81 µM (active); in [4], 72.2 µM (active). In addition, the Potency entry in [3] and in test [5] was “inactive” throughout.

For the compound `COc1cc(OC)c2ccc(=O)oc2c1`, the Potency entry in [1], in test [3], in test [8], in [5] and in test [9] was “inactive” each time. In test [4], the Potency was 68.6 µM (active).

Consider `Nc1nc2ccc(OC(F)(F)F)cc2s1`, for which the Potency result in test [1] and in test [5] was “inactive” each time.

`CS(=O)(=O)c1ccc([C@@H](C[C@H]2CCC(=O)C2)C(=O)Nc2cnccn2)cc1Cl`: the Potency result in test [1], in test [3] and in [5] was “inactive” throughout.

For the compound `O[C@@H](CNC[C@H](O)[C@H]1CCc2cc(F)ccc2O1)[C@@H]1CCc2cc(F)ccc2O1`, the Potency in test [6] was 6.68 µM (active); in test [2] it was 13.3 µM (active); in test [4], 11.9 µM (active).

With `CC(=O)Oc1cccc(O)c1`, the Potency result in test [6], in test [2], in test [4], in [3] and in test [5] was “inactive” each time.

Regarding `CNC1CCCN(c2c(F)cc3c(=O)c(C(=O)O)cn(C4CC4)c3c2OC)C1` (centres undefined), the Potency result in [1], in [2], in test [4], in test [3] and in test [5] was “inactive” each time.

With `C=C(C)c1ccccc1`, the Potency result in [6], in test [2], in [4], in test [3] and in [5] was “inactive” throughout.

For the compound `COc1ccc(CCN(C)CCCN2CCc3cc(OC)c(OC)cc3CC2=O)cc1OC`, the Potency result in test [1], in [2], in test [4], in test [3] and in test [5] was “inactive” each time.

Take `CC(=O)OC(C)C[N+](C)(C)C` (centres undefined): the Potency result in test [1], in test [2], in test [4], in test [3] and in test [5] was “inactive” throughout.

As for `O=C(CCS)OCC(COC(=O)CCS)(COC(=O)CCS)COC(=O)CCS`, the Potency entry in [1], in [2], in [4], in [3] and in test [5] was “inactive” each time.

For `CC(C)(C)C(O)/C=C/c1ccc2c(c1)OCO2` (centres undefined), the Potency result in test [1], in [3] and in test [5] was “inactive” in each case.

Regarding `CC(C)OC(=O)c1ccccc1C(=O)OC(C)C`, the Potency result in test [1], in [3] and in [5] was “inactive” each time. The Potency in test [2] was 43.3 µM (active).

For the compound `CC(=O)OCCC(C)CC(C)(C)C` (centres undefined), the Potency result in [6], in test [2], in test [4], in test [3] and in test [5] was “inactive” each time.
